# Data: PubChem BioAssay
# Some of the results follow. Activity calls are given as the source filed them. Cut-off read from the data, not from the text of the source, unless noted: active = inhibition above about 23%; inactive = the rest.
# Test system: not listed separately
# Experiment: CNGC cAMP sensor activity inhibitors, counter-screen for NPY-Y2 potentiator project, cell-based, HEK293-CNG parental, membrane potential fluorescence (AID 1703;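 active = inhibition above the control-well mean plus 3 SD of those wells, cut at about 22% in these data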;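 note: 0% = DMSO with isoproterenol and 100% = DMSO without isoproterenol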)
# Details: isoproterenol cAMP, at 3.6 µM, active compounds read high
row,Structure (SMILES),inhibition
1,CC(=O)c1ccc2c(c1)OCCOCCOc1ccc(C(C)=O)cc1OCCOCCO2,22.4% (active)
2,CC(Nc1ccccc1)c1cccnc1 (configuration not stated),2.7% (inactive)
3,Cc1ccc(CCNC(=O)C2CCN(S(=O)(=O)N3CCCC3)CC2)cc1,-4.94% (inactive)
4,CN(C)c1ccc(CNC2C3CC4CC(C3)CC2C4)cc1 (configuration not stated),5.13% (inactive)
5,O=C1NC(c2ccc(-c3ccccc3[N+](=O)[O-])o2)C(C(=O)c2ccc(Cl)cc2)C(O)(C(F)(F)F)N1 (configuration not stated),31.2% (active)
6,O=C(Nc1sc2c(c1-c1nc3ccccc3[nH]1)CCCC2)C1CC1,19.9% (inactive)
7,CN(Cc1ccccc1)C(=O)CCNC(=O)Cn1cnc2ccccc2c1=O,11.2% (inactive)
8,O=C(NCc1ccccc1)c1ccc(S(=O)(=O)Nc2cccc(C(F)(F)F)c2)cc1,16.6% (inactive)
9,COc1cc(NC(=O)c2ccccc2NS(=O)(=O)c2ccc(Cl)s2)cc(OC)c1,-9.95% (inactive)
10,COc1ccc2nc(NC(=O)NC3CCCCC3)sc2c1,56.1% (active)
11,N/C(=N\S(=O)(=O)c1cc(C(F)(F)F)cc(C(F)(F)F)c1)c1cccs1,25.6% (active)

# Target: Neuropeptide Y receptor type 2 (Homo sapiens) (UniProt P49146)
# Experiment: NPY-Y2 direct agonists, counter-screen for NPY-Y2 potentiator project, cell-based, fluorescence (AID 1710;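 active = activation above the mean of solvent-only control wells plus 3 SD, cut at about 10% in these data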;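 note: cells stimulated by isoproterenol with no NPY added so direct agonism is tested; 0% = DMSO with isoproterenol alone and 100% = NPY at EC100 plus isoproterenol; agonism lowers probe fluorescence through less cAMP and CNG channel opening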)
# Details: HEK293 Y2/CNGC cells, membrane potential fluorescence, agonist mode; at 3.6 µM; active compounds read high
# Chain of Neuropeptide Y receptor type 2 (Homo sapiens) (P49146 whole entry, looked up): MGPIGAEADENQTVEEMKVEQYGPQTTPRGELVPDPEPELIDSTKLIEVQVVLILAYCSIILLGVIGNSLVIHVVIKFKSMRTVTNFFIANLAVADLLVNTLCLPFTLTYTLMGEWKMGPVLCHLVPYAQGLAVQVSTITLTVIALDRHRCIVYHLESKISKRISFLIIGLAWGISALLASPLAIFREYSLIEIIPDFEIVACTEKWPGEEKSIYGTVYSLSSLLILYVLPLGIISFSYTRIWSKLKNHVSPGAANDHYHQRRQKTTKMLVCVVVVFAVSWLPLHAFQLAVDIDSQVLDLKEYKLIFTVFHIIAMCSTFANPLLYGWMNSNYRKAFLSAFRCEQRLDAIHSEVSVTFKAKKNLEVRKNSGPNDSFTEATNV
row,Structure (SMILES),activation
1,CC(=O)c1ccc2c(c1)OCCOCCOc1ccc(C(C)=O)cc1OCCOCCO2,26.6% (active)
2,CC(Nc1ccccc1)c1cccnc1 (configuration not stated),17.8% (active)
3,Cc1ccc(CCNC(=O)C2CCN(S(=O)(=O)N3CCCC3)CC2)cc1,-8.83% (inactive)
4,CN(C)c1ccc(CNC2C3CC4CC(C3)CC2C4)cc1 (configuration not stated),-2.65% (inactive)
5,O=C1NC(c2ccc(-c3ccccc3[N+](=O)[O-])o2)C(C(=O)c2ccc(Cl)cc2)C(O)(C(F)(F)F)N1 (configuration not stated),32.6% (active)
6,O=C(Nc1sc2c(c1-c1nc3ccccc3[nH]1)CCCC2)C1CC1,24.5% (active)
7,CN(Cc1ccccc1)C(=O)CCNC(=O)Cn1cnc2ccccc2c1=O,18.3% (active)
8,O=C(NCc1ccccc1)c1ccc(S(=O)(=O)Nc2cccc(C(F)(F)F)c2)cc1,19.8% (active)
9,COc1cc(NC(=O)c2ccccc2NS(=O)(=O)c2ccc(Cl)s2)cc(OC)c1,-3.82% (inactive)
10,COc1ccc2nc(NC(=O)NC3CCCCC3)sc2c1,53.9% (active)
11,N/C(=N\S(=O)(=O)c1cc(C(F)(F)F)cc(C(F)(F)F)c1)c1cccs1,23.1% (active)

# Test system: not listed separately
# Experiment: KLF5 expression inhibitors, confirmation, DLD-1 cells, luminescence (AID 1834;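 active = inhibition above a set limit taken from the earlier primary screen, cut at about 63% in these data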;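 note: 0% = DMSO wells and 100% = LY294002 at 200 µM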)
# Details: DLD-1 KLF5 promoter firefly luciferase reporter, at 4 µM, active compounds read high
row,Structure (SMILES),inhibition
1,COc1ccccc1N1CCN(C(=O)c2cc(=O)c3cc(C)cc(C)c3o2)CC1,87.3% (active)
2,COc1ccc(Nc2cc(C)nc(-n3nc(C)cc3C)n2)cc1,78.8% (active)
3,CC(=O)c1ccc(Oc2cc(C)nc(-n3nc(C)cc3C)n2)cc1,63.5% (active)
4,CCNC(=O)CCc1nc(-c2ccc(C(C)(C)C)cc2)no1,56% (inactive)
5,CCn1c(SCC(=O)Nc2nccs2)nnc1-c1ccncc1,3.83% (inactive)
6,O=c1cc(-c2ccccc2)[nH]c2cc(F)ccc12,77.9% (active)
7,Cc1ccc2[nH]c(=O)c(CN(CCCN(C)C)C(=O)Nc3cccc(Cl)c3)cc2c1,-15.6% (inactive)
8,COc1ccccc1C1C2=C(COC2=O)Nc2cc3c(cc21)OCO3 (configuration not stated),88.1% (active)
9,COc1cccc(/C=N/Nc2ncc(C(F)(F)F)cc2Cl)c1O,99.8% (active)
10,CSc1nc(N(C)NC(=O)c2cccc(C)c2)c2ccccc2n1,88.7% (active)
11,C[C@@H]1C[C@@H]2O[C@H]2/C=C\C=C\C(=O)Cc2c(Cl)c(O)cc(O)c2C(=O)O1,67.1% (active)
12,CCOC(=O)CSC1=C(C#N)C(c2sccc2C)CC(=O)N1 (configuration not stated),63.3% (active)
13,CCOc1ccccc1NC(=O)Cn1nnc(C(=O)NCc2cccs2)c1N,83.1% (active)
14,CCOc1cc(C(=O)N2CCc3cc(OC)c(OC)cc3C2)ccc1OC(F)F,85.3% (active)
15,Cc1ccc(/C=N/NC(=O)COc2ccccc2-c2ccccc2)cc1,85.4% (active)
16,CN(c1ccc2nc3ccccc3c(=O)n2n1)C1CCCCC1,72.9% (active)
17,Cn1nccc1C(=O)NC1CCCc2c1cnn2-c1ccc(F)cc1F (configuration not stated),24.7% (inactive)
18,CCOC(=O)c1sc(NC(=O)c2sc(C)nc2C)nc1C,69.3% (active)
19,COc1ccc(C(=O)Nc2ccccc2C(=O)N/N=C/c2ccc(O)c(OC)c2)cc1,111% (active)
20,CN(CCO)c1ccc(/C=N/Nc2nncc3ccccc23)cc1,91.2% (active)

# Test system: not listed separately
# Experiment: cytotoxicity in rat IEC-6 cells, cytotoxicity control for KLF5 inhibitor project, cell-based, luminescence, triplicate (AID 1905);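 note: cells exposed to compounds for 48 hours before viability read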
# Details: IEC-6 rat intestinal cells, viability luminescence; at 4 µM; active compounds read high
row,Structure (SMILES),inhibition
1,COc1ccccc1N1CCN(C(=O)c2cc(=O)c3cc(C)cc(C)c3o2)CC1,58.2% (active)
2,COc1ccc(Nc2cc(C)nc(-n3nc(C)cc3C)n2)cc1,60.9% (active)
3,CC(=O)c1ccc(Oc2cc(C)nc(-n3nc(C)cc3C)n2)cc1,57.9% (active)
4,CCNC(=O)CCc1nc(-c2ccc(C(C)(C)C)cc2)no1,-2.69% (inactive)
5,CCn1c(SCC(=O)Nc2nccs2)nnc1-c1ccncc1,8.72% (inactive)
6,O=c1cc(-c2ccccc2)[nH]c2cc(F)ccc12,59.3% (active)
7,Cc1ccc2[nH]c(=O)c(CN(CCCN(C)C)C(=O)Nc3cccc(Cl)c3)cc2c1,6.49% (inactive)
8,COc1ccccc1C1C2=C(COC2=O)Nc2cc3c(cc21)OCO3 (configuration not stated),82.9% (active)
9,COc1cccc(/C=N/Nc2ncc(C(F)(F)F)cc2Cl)c1O,0.75% (inactive)
10,CSc1nc(N(C)NC(=O)c2cccc(C)c2)c2ccccc2n1,73.4% (active)
11,C[C@@H]1C[C@@H]2O[C@H]2/C=C\C=C\C(=O)Cc2c(Cl)c(O)cc(O)c2C(=O)O1,38% (active)
12,CCOC(=O)CSC1=C(C#N)C(c2sccc2C)CC(=O)N1 (configuration not stated),57.3% (active)
13,CCOc1ccccc1NC(=O)Cn1nnc(C(=O)NCc2cccs2)c1N,58.1% (active)
14,CCOc1cc(C(=O)N2CCc3cc(OC)c(OC)cc3C2)ccc1OC(F)F,59.4% (active)
15,Cc1ccc(/C=N/NC(=O)COc2ccccc2-c2ccccc2)cc1,74.2% (active)
16,CN(c1ccc2nc3ccccc3c(=O)n2n1)C1CCCCC1,9.18% (inactive)
17,Cn1nccc1C(=O)NC1CCCc2c1cnn2-c1ccc(F)cc1F (configuration not stated),13.8% (inactive)
18,CCOC(=O)c1sc(NC(=O)c2sc(C)nc2C)nc1C,2.65% (inactive)
19,COc1ccc(C(=O)Nc2ccccc2C(=O)N/N=C/c2ccc(O)c(OC)c2)cc1,4.51% (inactive)
20,CN(CCO)c1ccc(/C=N/Nc2nncc3ccccc23)cc1,-0.69% (inactive)
